Assay results reported in PubChem BioAssay (NCATS).
Records with an inconclusive call do not appear. Where a call stands in place of a potency, no number is given. Activity calls are given as the source filed them. Calls come from the whole dose curve; as a rule, active = well fitted curve in the direction sought with a large enough effect; inconclusive = small, poorly fitted or top-dose-only effect, or another doubt; inactive = no such curve, though single readings can be large; an effect the other way counts as inactive or inconclusive.

How the values were obtained:
[1] = Quantitative highthroughput screen to assess conditional lethalithy of P12 Ichikawa cells grown in Human Plasma-Like Medium with dialyzed fetal bovine serum (HPLM+ds) (AID 1963879); details: Potency: viability; note: nearly all actives have a fitted effect of over 35% in size; note: potency is the fitted concentration of half-maximal effect; for viability: series mostly up to about 46 µM
Outline: (§1)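 Each medium arm—HPLM with 10% dialyzed FBS, or RPMI1640 with 5 mM glucose and 10% untreated or dialyzed FBS—was screened against an 11-point, 3-fold compound titration for 48 h at 37 °C, with CellTiter-Glo luminescence as endpoint.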

[2] = Quantitative highthroughput screen to assess conditional lethalithy of P12 Ichikawa cells grown in RPMI1640 with dialyzed fetal bovine serum (RPMI+ds) (AID 1963880); details: Potency: P12-Ichikawa viability; note: nearly all actives have a fitted effect of over 35% in size; note: potency is the fitted concentration of half-maximal effect
Outline: as §1

[3] = Quantitative highthroughput screen to assess conditional lethalithy of P12 Ichikawa cells grown in RPMI1640 with untreated serum (RPMI+s) (AID 1963881); details: Potency: viability; note: nearly all actives have a fitted effect of over 35% in size; note: potency is the fitted concentration of half-maximal effect; for viability: series mostly up to about 46 µM
Outline: as §1

[4] = Quantitative highthroughput screen to assess conditional lethalithy of SEM cells grown in Human Plasma-Like Medium with dialyzed fetal bovine serum (HPLM+ds) (AID 1963882); note: nearly all actives have a fitted effect of over 35% in size; note: potency is the fitted concentration of half-maximal effect; for viability: series mostly up to about 46 µM
Outline: as §1

[5] = Quantitative highthroughput screen to assess conditional lethalithy of SEM cells grown in RPMI1640 with unreated serum (RPMI+s) (AID 1963883); note: nearly all actives have a fitted effect of over 35% in size
Outline: as §1

[6] = Quantitative highthroughput screen to assess conditional lethalithy of NOMO1 cells grown in RPMI1640 with dialyzed fetal bovine serum (RPMI+ds) (AID 1963877); note: nearly all actives have a fitted effect of over 30% in size; note: potency is the fitted concentration of half-maximal effect; for viability: series mostly up to about 46 µM
Outline: as §1

[7] = Quantitative highthroughput screen to assess conditional lethalithy of NOMO1 cells grown in RPMI1640 with untreated serum (RPMI+s) (AID 1963876); note: nearly all actives have a fitted effect of over 35% in size
Outline: as §1

[8] = Quantitative highthroughput screen to assess conditional lethalithy of SEM cells grown in RPMI1640 with dialyzed fetal bovine serum (RPMI+ds) (AID 1963884)
Outline: as §1

SMILES	Potency [1]	Potency [2]	Potency [3]	Potency [4]	Potency [5]	Potency [6]	Potency [7]	Potency [8]
C[C@@H]1[C@H](O)[C@@H](C)C=CC=CCCC=CC=CC=CC=C[C@H](O[C@H]2O[C@@H](C)[C@H](O)[C@@H](N)[C@@H]2O)CC2O[C@](O)(C[C@@H](O)[C@H](O)CC[C@@H](O)C[C@@H](O)C[C@@H](O)CC(=O)O[C@H]1C)C[C@H](O)[C@H]2C(=O)O	inactive	inactive	inactive	inactive	inactive			
CC[C@H]1C=CC=CC[C@@H](C)[C@H](O)[C@@](C)(O)C(=O)[C@@H](C)[C@H](O)[C@@H](C)C(=O)[C@@H](C)[C@H](O)[C@@H](C)C=CC(=O)O[C@@H]2[C@@H](C)[C@H](CC1)O[C@]1(CC[C@H](C)[C@H](C[C@@H](C)O)O1)[C@H]2C	11.8 µM (active)	5.26 µM (active)	16.6 µM (active)	5.9 µM (active)		4.69 µM (active)		
CC=C(C)C(=O)N[C@@H](c1ccccc1)[C@@H](O)C(=O)O[C@H]1C[C@@]2(O)[C@@H](OC(=O)c3ccccc3)[C@@H]3[C@]4(OC(C)=O)CO[C@@H]4C[C@H](O)[C@@]3(C)C(=O)[C@H](OC(C)=O)C(=C1C)C2(C)C				inactive				
C[C@](O)(CS(=O)(=O)c1ccc(F)cc1)C(=O)Nc1ccc(C#N)c(C(F)(F)F)c1	inactive		inactive	inactive	inactive	inactive		
Oc1ccc2c3c1O[C@H]1c4[nH]c5c(c4C[C@@]4(O)[C@@H](C2)N(CC2CC2)CC[C@]314)C[C@@]1(O)[C@H]2Cc3ccc(O)c4c3[C@@]1(CCN2CC1CC1)[C@H]5O4	inactive			inactive			inactive	inactive
